From PubChem BioAssay AID485314 (National Center for Advancing Translational Sciences (NCATS), 2010)
Among all 340,000 compounds or so, about 4,500 (1.3%) were called active. Inconclusive results (about 5%) are left out. The sample holds actives, similar compounds and a random draw of the others, so the mix is not that of the screen. Unmarked numbers belong to inactive results. Calls follow the shape of the dose curve; as a rule, active = well fitted inhibition curve with a large enough effect; inconclusive = small, poorly fitted or top-dose-only effect, or another doubt; inactive = no such curve, though single readings can be large or run the other way.

Molecular target: DNA polymerase beta (Homo sapiens) (UniProt P06746)
Assay: qHTS Assay for Inhibitors of DNA Polymerase Beta
Conditions: Pol beta primer extension/strand displacement, fluorescence kinetic; series mostly up to 114 µM; activity change, negative = inhibition: at the top concentration
How it was run: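 Reaction started by 50 nM substrate onto compound-treated Pol beta (10 nM, 15 min preincubation, room temperature); plates read at 0 min and 10 min. Normalized concentration-effect data fitted by four-parameter Hill equation.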
% is scaled to controls: 0 for no effect and ±100 for the full control effect; potency is read from the fitted curve at half-maximal effect.

Row | Compound | activity change, negative = inhibition [%] | Potency
1 | Cc1ccc(Cl)cc1NC(=O)Cc1ccc(-n2c(C)nc3cccnc32)cc1 | -2.17 | 
2 | CCOC(=O)c1ccc(NC(=O)CNC(=O)c2ccco2)cc1 |  | 56.2 µM (active)
3 | CCOc1cccc(-c2nn3c(-c4ccccn4)nnc3s2)c1 | 29.3 | 
4 | COc1ccccc1NC(=O)COC(=O)Cc1ccc(S(=O)(=O)N2CCCCC2)s1 | -5.94 | 
5 | COc1ccc(Cl)cc1NC(=O)CCC(=O)c1ccc(C)cc1 | 0.944 | 
6 | Cc1ccc(C)c2sc(NC(=O)c3ccc(S(=O)(=O)N4CCCC4)cc3)nc12 | -5.4 | 
7 | Cc1cccc(N2CCN(S(=O)(=O)c3ccc(-c4cc(C)no4)s3)CC2C)c1 (stereo unspecified) | 0.87 | 
8 | Cc1c(C)c2ccc(OCC(=O)N3CCC(C(=O)O)CC3)c(C)c2oc1=O | 6.9 | 
9 | COc1ccc(-c2nc3c(c(SCC(=O)Nc4ccc(C(=O)O)cc4)n2)Cc2ccccc2O3)cc1 |  | 2.24 µM (active)
10 | O=C1Cc2cc(S(=O)(=O)Nc3ccc(OC(F)(F)F)cc3)cc3c2N1CCC3 | -15.2 | 
11 | COc1ccc(Cl)cc1N(C)C(=O)c1cc2c(=O)oc3ccc(C)cc3c2s1 | -16.4 | 
12 | CCOc1ccc(S(=O)(=O)Nc2ccc3oc4c(c3c2)CC(C)CC4)cc1 (stereo unspecified) | -14.6 | 
13 | CCOC(=O)c1ccc(NC(=O)Cc2cccs2)cc1 | 1.56 | 
14 | COc1ccccc1N1CC(C(=O)Nc2nnc(SCC(=O)NC(C)C)s2)CC1=O (stereo unspecified) | 21.8 | 
15 | Cc1ccc(NC(=O)c2nc(S(=O)(=O)Cc3cccc(C)c3)ncc2Cl)cc1 | 16.3 | 
16 | Cc1ccc(-c2csc(NC(=O)Cn3[nH]c(=O)c4ccccc4c3=O)n2)cc1 | -17.4 | 
17 | Cc1ccc(Nc2c(-c3ccc(C)cc3)nc3cnccn23)cc1 | 2.74 | 
18 | Cc1c(Cl)cccc1NC(=O)N1CCN(C(=O)c2nsc3ccccc23)CC1 | -0.591 | 
19 | O=C1CSC(=S)N1c1ccc(O)cc1 | 10.1 | 
20 | Cc1ccc(C)c(NC(=O)CSC2=Nc3ccccc3N=C(c3ccc(F)cc3)C2)c1 | 19.4 | 
21 | O=C(Cc1cccs1)Nc1nnc(SCc2ccc(F)cc2)s1 | -18.1 | 
22 | O=[N+]([O-])c1ccc(N2CCSCC2)cc1O | 0.685 | 
23 | Cc1nnc(NC(=O)CSc2nc3c([nH]c4ccccc43)c(=O)n2-c2cccc(Cl)c2)s1 | 2.52 | 
24 | CCc1nnc(NS(=O)(=O)c2ccc(NC(=S)NC(=O)/C=C/c3cccs3)cc2)s1 |  | 89.1 µM (active)
25 | O=C(COC(=O)c1cc(S(=O)(=O)N2CCCCC2)ccc1Cl)NCc1ccco1 | 1.64 | 
26 | CCc1nnc(SCC(=O)Nc2cc(OC)ccc2OC)nc1CC | 23.5 | 

Row | Compound | activity change, negative = inhibition [%] | Potency
27 | Cc1cccc(-n2ccnc2SCC(=O)Nc2cc(C(F)(F)F)ccc2Cl)c1 | 7.77 | 
28 | CC(C)c1ccc(S(=O)(=O)Nc2ccc(O)c(Sc3nc4ccccc4s3)c2)cc1 | 0.597 | 
29 | CC1CCC2(CC1)N=C(c1ccccc1)C(=O)N2CC(=O)Nc1ccc(F)c(Cl)c1 (stereo unspecified) | 8.62 | 
30 | CCn1cc2nc(SCc3ccccc3Cl)n(CCc3ccccc3)c(=O)c2n1 | 1.98 | 
31 | COc1ccc(NC(=O)CSc2nc(N)c(-c3ccccc3)c(=O)[nH]2)cc1 | 17.3 | 
32 | O=C(O)CCC(=O)N(Cc1cccs1)Cc1cccs1 |  | 44.7 µM (active)
33 | COC(=O)c1ccc(COc2ccc(/C=C/C(=O)c3ccc(OC)c(CSCC(=O)O)c3)cc2OC)cc1 |  | 31.6 µM (active)
34 | CC(=C/c1ccccc1)/C=N/NC(=O)c1cc(C)oc1C | 21.3 | 
35 | COc1ccc(-c2c(C)c3ccc(O)c(CN4CCCC4)c3oc2=O)cc1OC | 1.07 | 
36 | O=C(Nc1ccc(NC(=O)c2cccs2)cn1)c1ccco1 | -8.35 | 
37 | COC(=O)CCCC1=CC2=CC(=O)C(C)(OC(=O)c3cccs3)C(=O)C2=CN1CC(C)C (stereo unspecified) | 23.9 | 
38 | COc1c(O)cc2oc(-c3ccc(O)c(O)c3)cc(=O)c2c1O |  | 6.31 µM (active)
39 | Cn1c(=O)oc2cc(S(=O)(=O)CCC(=O)NCCc3ccc(Cl)cc3)ccc21 | 0.302 | 
40 | Cc1ccc(Cc2nc3ccccc3nc2SCC(=O)Nc2cccc(C(F)(F)F)c2)cc1 | -1.48 | 
41 | COc1ccc(S(=O)(=O)/N=C2\C=C(NS(=O)(=O)c3ccccc3)C(=O)c3ccccc32)cc1 |  | 79.4 µM (active)
42 | Cc1ccc(CSc2nc3cccnc3n2Cc2ccc(C(=O)NC3CC3)cc2)cc1 | 0.704 | 
43 | S=c1[nH]nc(-c2cc(-c3ccsc3)n[nH]2)n1-c1ccccc1 | 38.9 | 
44 | Nc1ccc(-c2sc(N)nc2-c2ccccc2)cc1 | 23.9 | 
45 | COc1ccc(C2=NC(c3ccncc3)=Nc3ccc(Br)cc3N2)cc1 | -0.33 | 
46 | Cc1cc([N+](=O)[O-])ccc1NC(=O)c1ccc(NC(=O)C(C)C)cc1 | 18.3 | 
47 | CCCN1C(=O)C(O)(CC(=O)c2ccc(CC)cc2)c2cc(Br)ccc21 (stereo unspecified) | -2.24 | 
48 | O=C(Nc1ccc(S(=O)(=O)Nc2nccs2)cc1)c1cc(-c2ccncc2)nc2ccccc12 |  | 15.8 µM (active)
49 | COc1cc(CNC(=O)c2cc3n(n2)CCCN(Cc2cccc(F)c2)C3=O)cc(OC)c1OC | -11.6 | 
50 | CC(=O)c1sc2nc(SCC(=O)N3CCCCC3)[nH]c(=O)c2c1C | -27 | 
51 | Cc1c(C)n(Cc2ccc(Cl)cc2)c2ccc(C(=O)N3CCN(c4ccccc4F)CC3)cc12 | -25.6 | 
52 | CC(C)c1ccc(Cn2c(COc3ccccc3)nc3ccccc32)cc1 | 19.8 | 

Row | Compound | activity change, negative = inhibition [%] | Potency
53 | Clc1cccc(-n2ncc3c(NCCc4ccccc4)ncnc32)c1 | -25.3 | 
54 | Cc1ccc(-c2nn(CCC(=O)Nc3ccc(OC(F)(F)F)cc3)c(=O)c3ccccc23)cc1 | 21.3 | 
55 | COc1ccccc1N1CCN(S(=O)(=O)CCNC(=O)COc2ccc(F)cc2)CC1 | 13.5 | 
56 | Cc1ccccc1CCNC(=O)C1CCN(c2nc3ccccc3nc2C(F)(F)F)CC1 | -0.653 | 
57 | COc1cccc(S(=O)(=O)NCc2ccc(C(=O)NCc3ccccn3)cc2)c1 | 41.3 | 
58 | CCOC(=O)c1c(C)oc2ccc(N(C(=O)c3ccncc3)S(=O)(=O)c3ccc(CC)cc3)cc12 | -2.09 | 
59 | O=C(CSC(=S)N1CCOCC1)c1ccccc1 | 2.75 | 
60 | O=C(COc1ccccc1Cl)Nc1ccc2nc(SCC(=O)N3CCCC3)sc2c1 | 2.65 | 
61 | COc1cccc(Cn2c(SCc3ccc(C(=O)N4CCC(C)CC4)cc3)nc3ccncc32)c1 | 0.534 | 
62 | Cc1ccc(S(=O)(=O)c2nc(-c3cccs3)oc2N2CCCCC2)cc1 | 2.94 | 
63 | COc1cccc(NC(=O)N(Cc2cn(C)c3ccccc23)C2CCCCCC2)c1 | -7.08 | 
64 | COc1ccc2nc(SCc3ccccc3)nc(C)c2c1 | -28.5 | 
65 | Cc1nnc(SCC(=O)Nn2cnnc2)s1 |  | inactive
66 | O=C(CC1CCCCC1)NCc1ccco1 | -12.9 | 
67 | O=C(CSC1=NCCS1)Nc1nc(-c2ccccc2)cs1 | 16.3 | 
68 | O=C(Nc1nnc(C2CC(=O)N(c3ccc(Cl)cc3)C2)s1)c1ccco1 (stereo unspecified) | -0.775 | 
69 | O=C(NCc1ccco1)c1cccn2c(=O)c3c4c(sc3nc12)CCCC4 |  | 50.1 µM (active)
70 | Cc1c(C(=O)NCc2ccccc2Br)oc2ccc3c(c12)C(=O)CC(C)(C)O3 | -0.951 | 
71 | O=C(CNS(=O)(=O)c1cccs1)N1CCN(c2ccccc2Cl)CC1 | 12 | 
72 | COc1ccc(N(Cc2cc3cc(OC)ccc3[nH]c2=O)S(C)(=O)=O)cc1 |  | 4.47 µM (active)
73 | CCOc1ccc(C(=O)/C=C/c2cn(CC(O)CN3CCCCCC3)c3ccccc23)cc1 (stereo unspecified) | 6.41 | 
74 | Clc1ccccc1CSc1nnc(-c2ccco2)c(-c2ccco2)n1 |  | 4.47 µM (active)
75 | CCOc1ccc(OCC)c(NC(=O)CCS(=O)(=O)c2ccc(C)cc2)c1 | 8.41 | 
76 | CCOC(=O)c1c(NC(=O)c2ccc(S(=O)(=O)N3CCCC(C)C3)cc2)sc2c1CCN(C(C)C)C2 (stereo unspecified) | -0.886 | 
77 | COC(=O)c1cnn(-c2ccc(C(=O)Nc3ccc(OC(F)(F)F)cc3)cc2)c1N | 5.55 | 
78 | Cc1ccc(-c2nn(-c3ccccc3)cc2/C=C2\SC(=S)N(CCCCCC(=O)O)C2=O)o1 |  | 50.1 µM (active)

Row | Compound | activity change, negative = inhibition [%] | Potency
79 | COc1ccc(C)cc1NC(=O)CCc1c(C)nn(-c2ccc(N3CCOCC3)nn2)c1C | 0.568 | 
80 | CN(c1ccccc1)S(=O)(=O)c1ccc(Cl)c(C(=O)OCC(=O)NCc2ccco2)c1 | -98.4 | 
81 | CC(=O)c1ccc(NC(=O)CCc2nc(-c3ccc(C)cc3)no2)cc1 | -29.3 | 
82 | O=C(CCCCCN1C(=O)c2cccc3cccc(c23)C1=O)NCc1ccco1 | 4.7 | 
83 | Cc1n[nH]c(=O)nc1N/N=C/c1cccs1 | 0.0263 | 
84 | O=C(N/N=C/c1ccccn1)c1ccc(S(=O)(=O)N2CCCCCC2)cc1 |  | 20 µM (active)
85 | O=c1nc(N/N=C/c2ccco2)cn[nH]1 |  | 11.2 µM (active)
86 | Nc1[nH]c(=S)nc2nc(-c3ccccc3)c(-c3ccccc3)nc12 |  | 22.4 µM (active)
87 | CCCOc1ccc(-c2cccc(NS(=O)(=O)c3ccccc3)c2)nn1 | 0.493 | 
88 | O=C(Nc1ccc(C(=O)N2CCCCC2)cc1)c1cccc([N+](=O)[O-])c1 | 42.3 | 
89 | O=C(COC(=O)c1ccco1)NCc1ccc(Cl)cc1 | -9.59 | 
90 | O=C1c2ccccc2NC(c2ccc(-c3cccc(Cl)c3)o2)N1O (stereo unspecified) | 1.84 | 
91 | COc1ccc(NC(=O)CSC2=Nc3ccccc3C3=NC(CC(=O)NCc4ccccc4OC)C(=O)N23)cc1Cl (stereo unspecified) | -12 | 
92 | Cc1c(CC(=O)N2CCN(C(=O)C3COc4ccccc4O3)CC2)c(=O)oc2c(O)c(O)ccc12 (stereo unspecified) |  | 0.794 µM (active)
93 | COc1ccc(CNC(=O)c2nnn(CC(=O)Nc3cc(C)cc(C)c3)c2N)cc1 |  | 10 µM (active)
94 | CCn1cc(C(=O)NCCc2ccccc2)c(=O)c2cc(S(=O)(=O)N3CCCCCC3)ccc21 | 13 | 
95 | c1ccc(-c2cc(-c3nnc4sc(-c5ccccn5)nn34)[nH]n2)cc1 |  | 39.8 µM (active)
96 | Cc1cccc(N2CCN(C(=O)c3oc(=O)c4ccccc4c3-c3ccccc3)CC2)c1C | 7.16 | 
97 | O=S(=O)(NCC(c1ccccc1)N1CCc2ccccc21)c1ccccc1 (stereo unspecified) | 24.4 | 
98 | COc1cc(CNCCSc2nnnn2C)ccc1OCc1ccc(Cl)cc1Cl | -25.4 | 
99 | O=C(NCCCCCCNC(=O)NCc1ccco1)NCc1ccco1 | 24.2 | 
100 | Cc1ccccc1Nc1nn2c(=O)c3ccc(C(=O)NCCc4ccc(Cl)cc4)cc3nc2s1 | -0.38 | 
101 | CCOc1ccc(-n2c(O)c(/C=N/c3ccnn3Cc3ccncc3)c3ccccc3c2=O)cc1 | 11.5 | 
